PubChem BioAssay AID1626 (SRMLSC, 2009)
Screen size: about 220,000 compounds; about 2,000 (0.91%) were called active. Roughly 2% stayed inconclusive and do not appear here. A selection follows. Results with a measured potency or affinity are listed apart. Values without a mark were called inactive. Rule as the data show it: inconclusive = inhibition above about 80% without an active follow-up result; inactive = below that; test concentration not stated here.

test: M. tuberculosis H37Rv growth inhibitors, H37Rv strain (AID 1626); details: stronger effect = higher value, concentration not given here;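 also: bacteria incubated seven days before Alamar blue readout; 0% = bacteria only wells and 100% = bacteria with antibiotic wells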

Question: With `Cc1ccc2c(c1)NC(=O)C(CC(=O)NCCCN1CCc3ccccc3C1)O2` (centres undefined) as the molecule, how does the inhibition read?
Answer: -7.1%

Question: Which inhibition does the source give for `COCCOC(=O)c1c(C)oc2ccc(OCc3ccccc3)cc12` here?
Answer: 0.54%

Question: For `COCCOC(=O)c1c(C)oc2ccc(OC(=O)N(C)C)cc12`, which inhibition is on record?
Answer: -0.97%

Question: Which inhibition does the source give for `COCCOC(=O)c1c(C)oc2ccc(OS(C)(=O)=O)cc12` here?
Answer: 10.4%

Question: For `Cc1cc(=O)oc2cc(OC(=O)c3ccccc3)ccc12`, which inhibition is on record?
Answer: 70%

Question: Which inhibition does the source give for `COCCOC(=O)c1c(C)oc2ccc(OC(=O)c3c(OC)cccc3OC)cc12` here?
Answer: 9.56%

Question: Which inhibition does the source give for `CC(=O)Oc1ccc2c(C)cc(=O)oc2c1` here?
Answer: 74.8%

Question: Which inhibition does the source give for `COc1ccccc1N(CC(=O)NCc1ccccc1)C(=O)CCC(=O)Nc1cc(C)ccn1` here?
Answer: -0.58%

Question: Which inhibition does the source give for `Clc1cccc(-c2nnc(-c3ccccc3)o2)c1` here?
Answer: 10.9%

Question: With `N#CCC(=O)Nc1ccc(C(=O)NCc2ccccn2)cc1` as the molecule, how does the inhibition read?
Answer: -2.46%

Question: For `CCC(=O)c1cc(F)c(N2CCN(S(=O)(=O)c3ccc(C)cc3)CC2)cc1C`, which inhibition is on record?
Answer: 4.53%

Question: Which inhibition does the source give for `O=C(CN1C(=O)CCSc2ccccc21)N1CCC2(CC1)OCCO2` here?
Answer: -1.04%

Question: Which inhibition does the source give for `CCc1nnc(NC(=O)CSc2nnc(COc3ccccc3)n2Cc2ccccc2)s1` here?
Answer: -6.06%

Question: For `O=C(NCc1ccccc1)c1c[nH]c2cc3c(cc2c1=O)OCCO3`, which inhibition is on record?
Answer: -8.63%

Question: With `CC(c1ccccc1C(O)(c1ccccc1)c1ccccc1)N(C)C` (centres undefined) as the molecule, how does the inhibition read?
Answer: 12.7%

Question: For `CC(c1ccccc1C(O)c1ccccc1)N(C)C` (centres undefined), which inhibition is on record?
Answer: -3.64%

Question: Which inhibition does the source give for `COc1ccc(CNC(=O)CCn2c(=O)[nH]c3ccccc3c2=O)cc1` here?
Answer: -0.21%

Question: Which inhibition does the source give for `CCn1c(C2CCN(S(=O)(=O)c3ccc(OC)cc3)CC2)n[nH]c1=S` here?
Answer: 2.92%

Question: For `Cc1[nH]nc2c1C(c1ccc(Cl)cc1)C(C#N)=C(N)O2` (centres undefined), which inhibition is on record?
Answer: -11.2%

Question: With `Cc1[nH]nc2c1C(c1ccco1)C(C#N)=C(N)O2` (centres undefined) as the molecule, how does the inhibition read?
Answer: 5.49%

Question: Which inhibition does the source give for `Cc1[nH]nc2c1C(c1ccc(-c3ccccc3C#N)o1)C(C#N)=C(N)O2` (centres undefined) here?
Answer: -1.71%

Question: For `Cc1ccc(C2C(C#N)=C(N)Oc3n[nH]c(C)c32)cc1` (centres undefined), which inhibition is on record?
Answer: -5.8%

Question: For `O=C1CCC(c2ccccc2)=NN1`, which inhibition is on record?
Answer: -7.26%

Question: Which inhibition does the source give for `CC(C)=C1C2CCC1C1C(=O)N(c3ccc(C)c(C)c3)C(=O)C21` (centres undefined) here?
Answer: 2.47%

Question: With `Cn1cc(Br)c(C(=O)NC(=S)Nc2ccc(S(N)(=O)=O)cc2)n1` as the molecule, how does the inhibition read?
Answer: -5.09%

Question: Which inhibition does the source give for `Cc1cc(C(=O)Nc2cccnc2Cl)on1` here?
Answer: -0.41%

Question: Which inhibition does the source give for `Cc1occc1-c1nnc(SCC(=O)Nc2nccs2)n1CCc1ccccc1` here?
Answer: 1.51%

Question: Which inhibition does the source give for `CC(=O)Nc1nc(-c2cccs2)cs1` here?
Answer: -6.43%

Question: With `CC(=O)Nc1nc(-c2ccc([N+](=O)[O-])cc2)cs1` as the molecule, how does the inhibition read?
Answer: -3.92%

Question: For `COCC(=O)Nc1nc(-c2ccc([N+](=O)[O-])cc2)cs1`, which inhibition is on record?
Answer: 0.01%

Question: With `Cc1csc(NC(=O)c2ccc(C)c([N+](=O)[O-])c2)n1` as the molecule, how does the inhibition read?
Answer: 3.94%

Question: For `Cc1csc(NC(=O)c2ccc(C(=O)Nc3nc(C)cs3)cc2)n1`, which inhibition is on record?
Answer: -5.15%

Question: For `COc1ccc(CC(=O)Nc2nc(-c3cccc([N+](=O)[O-])c3)cs2)cc1`, which inhibition is on record?
Answer: 1.75%

Question: With `Cc1cc(NS(=O)(=O)c2ccc(NC(=O)NC(C)(C(F)(F)F)C(F)(F)F)cc2)no1` as the molecule, how does the inhibition read?
Answer: 3.8%

Question: Which inhibition does the source give for `CCN1CCN(C(=O)CCNC(=O)Cn2ccc3ccccc3c2=O)CC1` here?
Answer: -4.7%

Question: With `O=C(O)c1ccc(Cn2cnc3scc(-c4ccccc4)c3c2=O)cc1` as the molecule, how does the inhibition read?
Answer: 1.45%

Question: With `CCc1cccc2c(C(=O)CSc3nnc(-c4ccoc4C)n3C)c[nH]c12` as the molecule, how does the inhibition read?
Answer: -9.96%

Question: With `Cc1ccc2nc3c(cc2c1)CC1(C(=O)N(C)C(=O)N(C)C1=O)C1COCCN31` (centres undefined) as the molecule, how does the inhibition read?
Answer: 15.8%

Question: For `Cc1ccc(-n2c(=S)[nH]c3[nH]ncc3c2=O)cc1`, which inhibition is on record?
Answer: 1.01%

Question: For `COc1ccc(/C=C2\Sc3ccc(C(=O)N4CCc5ccccc5C4)cc3N(C)C2=O)cc1`, which inhibition is on record?
Answer: 23.7%

Question: With `O=C1Nc2cc(C(=O)N3CCc4ccccc4C3)ccc2S/C1=C\c1ccccc1` as the molecule, how does the inhibition read?
Answer: 27.6%

Question: For `CCCCSc1nc2ccc(Nc3nc(N4CCOCC4)nc(N4CCOCC4)n3)cc2s1`, which inhibition is on record?
Answer: 7.41%

Question: For `COCc1cc(=O)n2[nH]c(SCc3ccccc3)nc2n1`, which inhibition is on record?
Answer: -0.4%

Question: With `CC(C)COc1ncnc2c1sc1nc3c(cc12)COC(C)(C)C3` as the molecule, how does the inhibition read?
Answer: -12.6%

Question: With `Cc1nn2c(NCc3ccccn3)cc(C(C)(C)C)nc2c1-c1ccccc1` as the molecule, how does the inhibition read?
Answer: 68.6%

Question: Which inhibition does the source give for `Cc1nn2c(N3CCCC3)cc(C(C)C)nc2c1-c1ccccc1` here?
Answer: -3.85%

Question: With `CCCc1cc(N2CCCC2)n2nc(C)c(-c3ccccc3)c2n1` as the molecule, how does the inhibition read?
Answer: -0.95%

Question: With `Cc1cc(NCCCN2CCOCC2)n2nc(C)c(-c3ccccc3)c2n1` as the molecule, how does the inhibition read?
Answer: 1.95%

Question: With `Cc1cc(NCCN2CCOCC2)n2nc(C)c(-c3ccccc3)c2n1` as the molecule, how does the inhibition read?
Answer: 2.31%

Question: For `CC(=O)Nc1ccc(Nc2cc(C)nc3c(-c4ccc(Cl)cc4)c(C)nn23)cc1`, which inhibition is on record?
Answer: 21.5%

Question: For `Cc1nn2c(NCc3ccccn3)cc(C(C)C)nc2c1-c1ccccc1`, which inhibition is on record?
Answer: 99.8%

Question: For `Cc1cc(Nc2ccccc2)n2nc(C)c(-c3ccccc3)c2n1`, which inhibition is on record?
Answer: 3.74%

Question: For `NC(=S)Nc1cccc(F)c1`, which inhibition is on record?
Answer: -6.55%

Question: With `Cc1ccc(CNC(=O)Nc2cccc(C)c2)cc1` as the molecule, how does the inhibition read?
Answer: -0.4%

Question: With `CCC(Sc1ccccn1)C(=O)Nc1nnc(C)s1` (centres undefined) as the molecule, how does the inhibition read?
Answer: 22%

Question: For `O=C(Nc1ccc2c(c1)OCO2)c1nn(-c2ccccc2)c(=O)c2ccccc12`, which inhibition is on record?
Answer: -10.6%

Question: Which inhibition does the source give for `Cc1ccc(Nc2nc(-c3c(C)nc4ncccn34)cs2)cc1` here?
Answer: 6.26%

Question: With `Cc1nc2ncccn2c1-c1csc(Nc2ccc(O)cc2)n1` as the molecule, how does the inhibition read?
Answer: 1.06%

Question: With `O=C(Nc1cccc(Cl)c1)OCc1cn(-c2ccccc2)nn1` as the molecule, how does the inhibition read?
Answer: -9.19%

Question: For `Cc1ccc(CN2CCN(/N=C/c3cc(Br)ccc3O)CC2)cc1`, which inhibition is on record?
Answer: 2.82%

Question: Which inhibition does the source give for `COc1ccc(CCNC(=O)CN(CCc2ccccc2)S(C)(=O)=O)cc1OC` here?
Answer: 5.24%

Question: For `CCCN(CCC)C(=O)CSc1nc2c(sc(=S)n2-c2ccc(OCC)cc2)c(=O)[nH]1`, which inhibition is on record?
Answer: 6.22%

Question: With `O=C(O)CCC(=O)Nc1ccccc1C(=O)NCc1ccccc1` as the molecule, how does the inhibition read?
Answer: -4.2%

Question: For `O=C(Nc1ccccc1C(=O)NCc1ccccc1)c1ccccc1`, which inhibition is on record?
Answer: -4.15%

Question: With `O=C(NCc1cccc(CNC(=O)c2ccco2)c1)c1ccco1` as the molecule, how does the inhibition read?
Answer: -1.79%

Question: With `N/C(Cc1ccccc1Sc1ccccc1)=N\O` as the molecule, how does the inhibition read?
Answer: -3.65%

Question: For `COc1ccc(-c2noc(-c3cccs3)n2)cc1OC`, which inhibition is on record?
Answer: 10.1%

Question: For `COc1ccc(-c2csc(-c3cccs3)n2)c(OC)c1`, which inhibition is on record?
Answer: 6.31%

Question: For `O=C(CN1C(=O)NC2NC(=O)NC21)NN=C1CCCC1` (centres undefined), which inhibition is on record?
Answer: -3.27%

Question: With `Cc1ccccc1N(CC(=O)NCCSCc1ccco1)S(C)(=O)=O` as the molecule, how does the inhibition read?
Answer: -3.95%

Question: With `O=C(COC(=O)c1ccc(O)cc1)Nc1ccc(N2CCCCC2)cc1` as the molecule, how does the inhibition read?
Answer: 3.59%

Question: With `CC12CCC(C(=O)Nc3ccc4c(c3)OCCO4)(OC1=O)C2(C)C` (centres undefined) as the molecule, how does the inhibition read?
Answer: -12.4%

Question: For `N#Cc1c(N)c(C(=O)c2ccc(Cl)cc2)n2c1CCC2`, which inhibition is on record?
Answer: -2.62%

Question: For `O=C(Nc1nnc(-c2ccccc2)o1)c1cccc(N2C(=O)CCC2=O)c1`, which inhibition is on record?
Answer: 7.39%

Question: Which inhibition does the source give for `CC(NC(=O)c1ccc(Br)s1)c1ccncc1` (centres undefined) here?
Answer: 0.09%

Question: Which inhibition does the source give for `CCCCNC(=O)Nc1nnc(-c2ccccc2)o1` here?
Answer: 64.8%

Question: With `CC(C)(C)C(=O)Nc1nnc(-c2ccncc2)o1` as the molecule, how does the inhibition read?
Answer: -0.06%

Question: For `O=C(Nc1nnc(-c2ccncc2)o1)c1ccccc1`, which inhibition is on record?
Answer: 68%

Question: With `CC(C)C(=O)Nc1nnc(-c2ccccc2)o1` as the molecule, how does the inhibition read?
Answer: 10.9%

Question: With `CCCCOC(=O)c1nnc(-c2ccc(Cl)cc2)o1` as the molecule, how does the inhibition read?
Answer: -12.6%

Question: With `O=C(Nc1cccnc1)c1ccc(Br)s1` as the molecule, how does the inhibition read?
Answer: -8.07%

Question: Which inhibition does the source give for `COCCNC(=O)CCC(=O)NNc1nc2ccccc2c2nc(C)nn12` here?
Answer: -0.78%

Question: Which inhibition does the source give for `CN(C)S(=O)(=O)c1cccc(C(=O)Nc2ccccc2[N+](=O)[O-])c1` here?
Answer: -64.1%

Question: For `CC(=O)c1cccc(NC(=O)c2ccc(N(Cc3ccc(C)cc3)S(C)(=O)=O)cc2)c1`, which inhibition is on record?
Answer: 1.69%

Question: With `Cc1ccc(/C=N/n2c(C)cc(C)c(C#N)c2=O)cc1` as the molecule, how does the inhibition read?
Answer: -12.6%

Question: With `O=C(NC1(C(F)(F)F)NC(=O)N(c2ccccc2F)C1=O)c1ccncc1` (centres undefined) as the molecule, how does the inhibition read?
Answer: -15.1%

Question: With `Cc1nnc(N)s1` as the molecule, how does the inhibition read?
Answer: -5.97%

Question: With `O=C(Nc1nnc(-c2ccc(Cl)cc2)o1)c1ccc(N2C(=O)CCC2=O)cc1` as the molecule, how does the inhibition read?
Answer: 8.01%

Question: Which inhibition does the source give for `CN(C)c1ccc(C(=O)NNC(=O)c2ccc(Cl)cc2)cc1` here?
Answer: -8.45%

Question: With `O=C(CNc1cccc(C(F)(F)F)c1)N/N=C/c1cn(-c2ccccc2)nc1-c1ccccc1` as the molecule, how does the inhibition read?
Answer: 8.35%

Question: For `NC(=O)CSc1nc(N)c2c3c(sc2n1)CCCCC3`, which inhibition is on record?
Answer: -1.55%

Question: Which inhibition does the source give for `CNC(=O)CSc1nc(N)c2c3c(sc2n1)CCC3` here?
Answer: 9.76%

Question: For `CC1CCc2c(sc3nc(SCC(=O)NCc4ccco4)nc(N)c23)C1` (centres undefined), which inhibition is on record?
Answer: 7.95%

Question: Which inhibition does the source give for `Cc1ccccc1NC(=O)CSc1nc(N)c2c3c(sc2n1)CSC(C)(C)C3` here?
Answer: 53.7%

Question: Which inhibition does the source give for `CC(C)(C)C1CCc2c(sc3nc(SCC(=O)O)nc(N)c23)C1` (centres undefined) here?
Answer: -0.64%

Question: With `CCOC(=O)CSc1nc(N)c2c3c(sc2n1)CCCC3` as the molecule, how does the inhibition read?
Answer: 70.6%

Question: Which inhibition does the source give for `CCOc1ccccc1C1C(C#N)=C(N)Oc2cc(N)ccc21` (centres undefined) here?
Answer: 8.36%

Question: Which inhibition does the source give for `C=CCN1C(=O)C(C(C)CC)NC1=S` (centres undefined) here?
Answer: -2.92%

Question: Which inhibition does the source give for `Cc1ccc(N=C2NC(=O)C(CC(=O)NCc3ccccc3)S2)cc1C` (centres undefined) here?
Answer: -1.52%
